# Source: the supplement of paper PMC4166925
# ± gives the standard deviation of the averaged measurements. In all, about 33,000 sequences were measured (“E-score (dimensionless, -0.5 to 0.5)”: median about -0.046, highest 2% from about 0.36 on). This is one part of a sample in which the highest values are shown more often than they occur.
# Tested on: T1, SpTbr T-box DNA-binding domain (GST fusion)
# T1 sequence: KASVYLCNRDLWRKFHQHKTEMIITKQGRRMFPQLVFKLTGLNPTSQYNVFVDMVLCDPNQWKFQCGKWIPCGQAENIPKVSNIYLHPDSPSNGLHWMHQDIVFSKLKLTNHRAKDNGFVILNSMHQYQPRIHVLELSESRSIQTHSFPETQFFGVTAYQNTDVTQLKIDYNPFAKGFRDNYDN
# Assay: PBM E-score of 8-mer (E-score (dimensionless, -0.5 to 0.5)); Tbr is Tbrain of the sea star Patiria miniata (Pm) or the sea urchin Strongylocentrotus purpuratus (Sp); higher = stronger binding preference
# Settings: the construct has about 5 more residues each side
# Summary of the method: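 Universal Agilent oligonucleotide arrays, made double-stranded by primer extension, were incubated with 200 nM GST-fused Tbr T-box DNA-binding domain in PBS (pH 7.5). The protein was expressed in BL21 E. coli at 20 °C and purified by glutathione affinity chromatography. After scanning and quantification, the Universal PBM Analysis Suite assigned an enrichment E-score to each ungapped 8-mer, averaged over duplicate arrays.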
row,Sequence,PBM E-score of 8-mer
1,AATTGTTC,0.0645 ± 0.035
2,CAGCAACC,-0.109 ± 0.025
3,CCCAACGG,-0.055 ± 0.1
4,ATTAACAG,0.139 ± 0.014
5,GCCGTGAA,0.354 ± 0.018
6,CCTGGGCG,0.118 ± 0.03
7,AACCTTTC,-0.0391 ± 0.099
8,GATCGCAA,0.2797 ± 0.00053
9,AGTTAGAT,-0.191 ± 0.0088
10,ATGGGGAG,-0.243 ± 0.051
11,AGGTGAAA,0.266 ± 0.045
12,TCACACAA,0.435 ± 0.0069
13,CACCTATC,0.358 ± 0.012
14,AGTGCGAA,0.47263 ± 0.00019
15,AGAAGTAT,-0.0503 ± 0.0051
16,GGTGACAC,0.4606 ± 0.0026
17,CCTGCCTC,0.0708 ± 0.019
18,AAACACCT,0.442 ± 0.015
19,ATTAACAA,0.14 ± 0.023
20,CACGCCCC,0.24 ± 0.013
21,GTTTCACA,0.38 ± 0.012
22,CTTTGACA,0.174 ± 0.035
23,TAATATTA,-0.13 ± 0.033
24,TGGTGACA,0.39 ± 0.0062
25,CGCGAAAA,0.347 ± 0.04

row,Sequence,PBM E-score of 8-mer
1,CTAGTTTA,-0.132 ± 0.14
2,ATTCAAGG,-0.262 ± 0.017
3,TCGCGCGA,0.379 ± 0.0069
4,ATATGAAT,-0.00217 ± 0.023
5,TACCTCAA,-0.13 ± 0.045
6,AGCCAATG,-0.218 ± 0.056
7,CGGTGACG,0.233 ± 0.02
8,CCTCGTTC,0.0141 ± 0.013
9,ACACATCG,0.394 ± 0.014
10,GCAGTGCC,-0.102 ± 0.027
11,CACCTGTC,0.431 ± 0.019
12,AAGTGCCC,-0.146 ± 0.044
13,CGTGCAAA,0.146 ± 0.024
14,GCGTGAAC,0.456 ± 0.0075
15,CGTGGGAC,0.0261 ± 0.0086
16,AGGTGAGC,0.2602 ± 0.00092
17,ACGCGCGA,0.393 ± 0.023
18,GTGTTAAA,0.395 ± 0.026
19,GTGAGAAA,0.441 ± 0.016
20,AATAGGTG,0.374 ± 0.03
21,GGGACACC,0.226 ± 0.042
22,ACTTTCGC,0.328 ± 0.038
23,TTATTGAA,-0.142 ± 0.024
24,ACGACACT,0.257 ± 0.0054
25,ATCCACAG,-0.0171 ± 0.029

row,Sequence,PBM E-score of 8-mer
1,CCCACCCA,0.185 ± 0.054
2,CGCTTGAC,0.136 ± 0.0033
3,AGGTGTAG,0.3922 ± 0.0034
4,AATGCGAT,0.0396 ± 0.031
5,AACGCCTA,0.298 ± 0.038
6,TACGTTCA,-0.0963 ± 0.066
7,CGTGTTAC,0.308 ± 0.0063
8,GCGCGAAC,0.439 ± 0.018
9,AGCTAGCT,0.0778 ± 0.066
10,ACTGACTC,0.0022 ± 0.0015
11,CTTGGAAC,-0.26 ± 0.046
12,CCCACTCG,0.05 ± 0.13
13,GCAGAAGA,-0.218 ± 0.017
14,AGTGTCGC,0.412 ± 0.016
15,GGCCGTAC,-0.249 ± 0.0084
16,CTTGACCC,-0.308 ± 0.038
17,AGGCGTCG,0.349 ± 0.018
18,CACTCTCC,0.0753 ± 0.021
19,ATGCACGC,-0.0415 ± 0.12
20,ATTCTGTC,0.04 ± 0.016
21,ACGCAAGA,-0.0517 ± 0.024
22,TACACGAA,-0.0857 ± 0.046
23,AAGTTTAT,-0.141 ± 0.074
24,AGGTGGAA,0.0503 ± 0.028
25,AGGCGACG,0.301 ± 0.066

row,Sequence,PBM E-score of 8-mer
1,ATCACCTG,0.304 ± 0.022
2,AGTCCTGG,-0.262 ± 0.021
3,GAGTGAGA,0.346 ± 0.023
4,CGCAATTC,0.169 ± 0.0051
5,TAGTGCCA,0.195 ± 0.009
6,ACCTCACA,0.41113 ± 4.2e-05
7,CGTTCAAG,-0.167 ± 0.0076
8,GCTGTTAA,0.162 ± 0.0053
9,CAAGGAAC,-0.142 ± 0.03
10,GAGTAAAC,-0.0192 ± 0.019
11,CCAATAAC,-0.0379 ± 0.13
12,CCCTATCA,0.0101 ± 0.042
13,ATCGCGAA,0.367 ± 0.032
14,GAATAGCA,0.189 ± 0.0036
15,CTGTGAGA,0.292 ± 0.0058
16,CTTCGCTC,-0.00285 ± 0.036
17,GGGCGTAA,0.131 ± 0.047
18,AGCAAAAT,-0.0958 ± 0.067
19,ACAACCAT,0.0868 ± 0.041
20,GGTTCATA,-0.0395 ± 0.039
21,TCATTGGA,-0.0638 ± 0.031
22,ATTCTGTG,-0.0566 ± 0.036
23,GACCATAC,-0.206 ± 0.012
24,ATCGCAAC,0.232 ± 0.0099
25,CCCTGTAA,0.137 ± 0.0029

row,Sequence,PBM E-score of 8-mer
1,CACCTCCG,0.4516 ± 0.0039
2,AAGGTGAT,0.384 ± 0.023
3,AAAACTCC,-0.156 ± 0.054
4,ACCCTCGG,-0.124 ± 0.045
5,ACGTATGC,0.0191 ± 0.0035
6,AGGTTGAT,-0.0456 ± 0.014
7,GGCGTGCA,0.0836 ± 0.055
8,GCCCGTCC,-0.216 ± 0.0065
9,CACAAGGC,-0.114 ± 0.035
10,GGTGAAAC,-0.0179 ± 0.017
11,GGTGTCTA,0.292 ± 0.0045
12,CCCACACG,0.15 ± 0.1
13,GAGCTTCC,-0.129 ± 0.05
14,GACCTTGA,-0.145 ± 0.019
15,ATCACGCC,0.403 ± 0.0051
16,GCTTCACA,0.347 ± 0.013
17,ACGCCTCG,0.373 ± 0.019
18,TGTGTCAA,0.398 ± 0.011
19,AATGCTGT,-0.0262 ± 0.063
20,AGTGCCCC,-0.185 ± 0.025
21,ATCACGCG,0.357 ± 0.012
22,CGCTGGCC,-0.032 ± 0.027
23,GCGCCACA,0.223 ± 0.014
24,TGTGAAAA,0.394 ± 0.048
25,ATAACACA,0.35 ± 0.028

row,Sequence,PBM E-score of 8-mer
1,AGGAAACT,-0.0834 ± 0.015
2,CAACCTAG,-0.0248 ± 0.069
3,CCGCGACG,0.0384 ± 0.061
4,CACGCAGA,0.0713 ± 0.028
5,CTTCTGCA,0.00227 ± 0.035
6,TCGCGCCA,0.384 ± 0.009
7,GAGGTGGA,0.06436 ± 0.00017
8,TGTGCTAA,0.26 ± 0.011
9,AGTTGACG,0.226 ± 0.0068
10,CTCAGCAC,0.171 ± 0.0069
11,CACACTCC,0.402 ± 0.0059
12,CTGTGTGA,0.341 ± 0.0081
13,ACACATTG,0.368 ± 0.01
14,ACACTTTC,0.402 ± 0.027
15,CTAGCACA,0.271 ± 0.018
16,CGATAGTA,-0.122 ± 0.091
17,AACACATC,0.375 ± 0.012
18,GCTAACAA,0.293 ± 0.03
19,ATCAGGTA,-0.128 ± 0.008
20,CCCCTTCG,-0.137 ± 0.046
